Laboratory results taken from PubChem BioAssay AID1259421 (Broad Institute, 2018).
Values joined by “and” are separate entries in the source; they are usually repeats but may differ in a detail not shown here. Equal entries are not always repeated. The whole screen tested about 6,400 compounds, of which about 610 (9.5%) were called active. No stated cut-off is given here; in the data, active means activity change below about -70%; inconclusive means no clear call, values can overlap the other calls; inactive means above that. The list comes from a sample in which actives are over-represented; it also holds similar structures and randomly drawn compounds. A structure can be active in one record and inactive in another.

Assay: T. gondii ME49Luc in HeLa cells, luciferase assay, 72 h, no IFN-y (AID 1259421)
Details: stronger effect = lower value, concentration not given here

Compound	activity change, negative = inhibition
CCNC(=O)c1noc(-c2cc(C(C)C)c(O)cc2O)c1-c1ccc(CN2CCOCC2)cc1	-87.9% (active)
Cc1nc2ccccc2n1Cc1ccc(Cl)cc1	-8.55% (inactive)
Brc1c(Br)c(Br)c2n[nH]nc2c1Br	5.07% (inactive) and 22.5% (inactive)
Cc1nnc(SCC2=C(C(=O)O)N3C(=O)[C@@H](N)[C@H]3SC2)s1	2.53% (inactive)
[Cl][Ru]([Cl])([Cl])[Cl].c1ccc2[nH]ncc2c1.c1ccc2[nH]ncc2c1	8% (inactive)
CN1C(=O)C[C@@H](C(=O)N[C@@H](Cc2cnc[nH]2)C(=O)N2CCC[C@H]2C(N)=O)NC1=O	-66.5% (inactive)
CC1=CC(=O)C2C(C)(C)CCC[C@]2(C)[C@@]1(O)CCc1ccoc1 (stereo partly drawn)	1.47% (inactive)
CCOC(=O)c1ccc(OCCC2CCN(c3ccc(C)nn3)CC2)cc1	9.97% (inactive)
CCCCCCOc1nsnc1C1=CCCN(C)C1	-26.8% (inactive)
CCC(=O)OCC(=O)[C@@]1(OC(=O)CC)[C@@H](C)C[C@H]2[C@@H]3CCC4=CC(=O)C=C[C@]4(C)[C@@]3(Cl)[C@@H](O)C[C@@]21C	-74.6% (active) and -1.83% (inactive)
CCc1ccc(C(=O)C(C)CN2CCCCC2)cc1 (stereo not drawn)	8.8% (inactive) and 14.4% (inactive)
CS(=O)(=O)N1CCN(Cc2cc3nc(-c4cccc5[nH]ncc45)nc(N4CCOCC4)c3s2)CC1	-19.3% (inactive)
COc1ncnc(N)c1OC	8.31% (inactive)
Cc1cccc(C)c1NC(=O)c1cc(S(N)(=O)=O)c(Cl)cc1O	15.4% (inactive)
CC(C)(C(=O)NCC(F)(F)C(F)(F)F)C(=O)N[C@@H]1C(=O)Nc2ccccc2-c2ccccc21	-88.1% (active)
C[C@H](CCC(=O)NCC(=O)O)[C@H]1CCC2C3C(C[C@H](O)[C@@]21C)[C@@]1(C)CC[C@@H](O)CC1C[C@H]3O (stereo partly drawn)	3.03% (inactive)
CO[C@@]1(NC(=O)C2SC(=C(C(N)=O)C(=O)O)S2)C(=O)N2C(C(=O)O)=C(CSc3nnnn3C)CSC21 (stereo partly drawn)	5.67% (inactive)
O=C1CSC(=O)N1	20.7% (inactive)
O=C(O)C1=CC(O)C(O)[C@H](O)C1 (stereo partly drawn)	-17.2% (inactive)
Cc1cnc(Nc2ccc(OCCN3CCCC3)cc2)nc1Nc1cccc(S(=O)(=O)NC(C)(C)C)c1	-95.9% (active)
c1cc(-c2cnn3cc(-c4ccc(N5CCNCC5)cc4)cnc23)c2cccnc2c1	-84.7% (active)
O=C(Nc1cc(Cl)cc(Cl)c1O)c1c(O)c(Cl)cc(Cl)c1Cl	1.68% (inactive)
O=C(/C=C/c1ccccc1)NC(NC(=S)Nc1cccc2cccnc12)C(Cl)(Cl)Cl (stereo not drawn)	0.586% (inactive)
CC(=O)NC1=NN(C(C)=O)C(C)(c2ccccc2)S1 (stereo not drawn)	-32.2% (inactive)
Clc1ccc(COC(Cn2ccnc2)c2ccc(Cl)cc2Cl)cc1 (stereo not drawn)	-77.4% (active) and -87.9% (active)
Cc1ccc(-n2[nH]c(C)c(N=Nc3cccc(-c4cccc(C(=O)O)c4)c3O)c2=O)cc1C	-77.8% (active)
COC(=O)C[C@H]1C(C)(C)C2(O)OC34CC2C(=O)[C@]1(C)C3CC[C@]1(C)C4=CC(=O)O[C@H]1c1ccoc1 (stereo partly drawn)	-5.47% (inactive)

Compound	activity change, negative = inhibition
CC(=O)NC[C@H]1CN(c2ccc(-c3ccc(CNCc4cn[nH]n4)cc3)c(F)c2)C(=O)O1	-34.7% (inactive)
Cc1ccc(/C(=C/CN2CCCC2)c2ccccn2)cc1	-1.47% (inactive)
CCOC(=O)c1c(C)[nH]c2ccc3c(c12)CN1CCc2cc(OC)ccc2C1O3 (stereo not drawn)	5.91% (inactive)
O=c1cc[nH]c(=O)[nH]1	14.2% (inactive)
Cc1c(O)c(=O)n(-c2ccccc2)n1C	-80.6% (active) and 1.34% (inactive)
N#CC[C@@H](C1CCCC1)n1cc(-c2ncnc3[nH]ccc23)cn1	1.99% (inactive)
CN1CCN(CCC=C2c3ccccc3Sc3ccc(S(=O)(=O)N(C)C)cc32)CC1	25.4% (inactive) and 73.8% (inactive)
Cc1cccc(/C=N/Nc2cc(N3CCOCC3)nc(OCCc3ccccn3)n2)c1	-83.9% (active)
C=C1C(=O)O[C@@H]2[C@H]3C(C)=CC[C@@]34O[C@@]4(C)CC[C@@H]12	18.9% (inactive)
Cc1ccccc1N1CCN(S(=O)(=O)CC23CCC(C[C@@H]2NC(=O)[C@@H](N)CCS(C)(=O)=O)C3(C)C)CC1 (stereo partly drawn)	1.28% (inactive) and 5.87% (inactive)
C=C(C)[C@@H]1CC[C@]2(CO)CC[C@]3(C)[C@H](CC[C@@H]4[C@@]5(C)CC[C@H](O)C(C)(C)[C@@H]5CC[C@]43C)[C@@H]12	19.1% (inactive)
Cc1cc(C)c2c(c1)[C@@H](N(Cc1cc(C(F)(F)F)cc(C(F)(F)F)c1)c1nnn(C)n1)CCCN2CC1CCC(C(=O)O)CC1 (stereo partly drawn)	-80.5% (active)
O=C(O)CCC/C=C/CC1COC(C(F)(F)F)OC1c1ccccc1O (stereo not drawn)	0.246% (inactive)
CN(C)CCOC(=O)COc1ccc(Cl)cc1	4.1% (inactive) and 6.57% (inactive)
Oc1ccccc1-c1nnco1	11.7% (inactive)
COc1ccc(N2CCOCC2)c2sc(NC(=O)N3CCC(C)(O)CC3)nc12	12.2% (inactive)
N#C/C(=C(\N)Sc1ccc(N)cc1)c1ccccc1C(F)(F)F	9.63% (inactive)
COc1ccccc1OCC(O)CNC(C)C (stereo not drawn)	17.1% (inactive) and 3.92% (inactive)
NC1(C(=O)O)CC1	13.6% (inactive)
C#CC1(OCC(O)CN2CCN(c3cccc(C(F)(F)F)c3)CC2)CCCCC1 (stereo not drawn)	-34.5% (inactive)
COc1ccc2cc(-c3nc(-c4ccc(S(C)=O)cc4)[nH]c3-c3ccncc3)ccc2c1 (stereo not drawn)	-51.3% (inactive)
Cc1c(-c2ccc(O)cc2)n(Cc2ccc(OCCN3CCCCCC3)cc2)c2ccc(O)cc12	-80.5% (active)
O=C1CC[C@@H](C(=O)O)N1	4.43% (inactive)
CCC(C)C(=O)OC1CC(C)C=C2C=CC(C)C(CCC(O)CC(O)CC(=O)O)C21 (stereo not drawn)	7.4% (inactive)
CN(C)CC/C=C1\c2ccccc2Sc2ccc(Cl)cc21	-58.2% (inactive)
CC(=O)O[C@@H]1C[C@H]2C(C)(C)C(=O)C=C[C@]2(C)[C@H]2CC[C@@]3(C)[C@H](c4ccoc4)OC(=O)[C@H]4O[C@]43[C@@]21C	26.1% (inactive)
